Experimental data from PubChem BioAssay AID488899 (Broad Institute, 2010).
Out of some 330,000 compounds screened, about 2,800 (0.85%) were called active.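 The calls were made as follows: active = mean inhibition across replicates of 60% or more, whatever share of single replicates reaches that level; inconclusive = some that reach 60%, reason not given; inactive = mean inhibition across replicates below 60%.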 The list comes from a sample in which actives are over-represented; it also holds similar structures and randomly drawn compounds.

assay: MITF transcriptional activity suppression – cell-based, SK-MEL-5, single point, luciferase, primary screen (AID 488899); conditions: SK-MEL-5 TRPM1 promoter luciferase, 24 h; at 12.5 µM; active compounds read high

inhibition, active:
O=C(/C=C/Sc1ncn[nH]1)c1ccc(Cl)cc1 90.5%
CC[C@H]1CN2CCc3cc(OC)c(OC)cc3[C@@H]2C[C@@H]1C[C@H]1NCCc2cc(OC)c(OC)cc21 85.1%
CCOc1ccc(NC(=O)CCC(=O)N/N=C/c2ccc([N+](=O)[O-])s2)cc1 62.8%
COc1cccc2sc(N(CCCN(C)C)C(=O)C(c3ccccc3)c3ccccc3)nc12 71.9%
CCOc1cc(N2CCOCC2)c(OCC)cc1NC(=O)COc1cccc2cccnc12 83.8%
CCn1c(/C=C/c2ccc([N+](=O)[O-])o2)nc2ccccc2c1=O 75.9%
O=C1C=C(NS(=O)(=O)c2ccccc2)C(=O)c2ccccc21 65.7%
COc1ccc(Nc2ncnc3ccc(Br)cc23)c(OC)c1 67.9%
O=C(OC12CC3CC(CC(C3)C1)C2)c1ccc(NCc2cc(O)ccc2O)cc1 66.6%
O=C(CN1C(=O)c2ccccc2S1(=O)=O)N1CCc2ccccc21 74.1%
O=C(Nc1ccccc1Cl)/C(Cl)=C(\Cl)S(=O)c1ccccc1 (centres undefined) 97%

inhibition, inactive:
CC(=O)N(C1=C(Cl)C(=O)c2ccccc2C1=O)c1ccc(C(=O)O)cc1 11.6%
CCc1ccc2nc(N(CCCN(C)C)C(=O)c3ccc4c(c3)OCCO4)sc2c1 -67.8%
CCc1ccc(-c2cc(C)no2)cc1S(=O)(=O)NCCc1ccc(S(N)(=O)=O)cc1 -13.2%
Nc1nonc1-n1nnc(C(=O)N/N=C/c2cc(Br)ccc2O)c1CSC1=NCCS1 17.4%
N/C(=N\S(=O)(=O)c1ccc(Cl)cc1)N1CCOCC1 1.47%
COc1cc(OC)cc(C(=O)NNC(=O)CCOc2ccccc2OC)c1 -4.37%
COc1ccc(CC(=O)NC2CCSc3ccccc32)cc1OC (centres undefined) 3.11%
Cc1ccc(NC(=S)NC(NC(=O)Cc2cccc3ccccc23)C(Cl)(Cl)Cl)cc1 (centres undefined) 36%
Cc1c(NC(=O)Nc2ccccc2Cl)sc(=S)n1C -9.97%
FC(F)(F)c1cccc(Cc2noc(CN3CCC(N4CCCCC4)CC3)n2)c1 1.26%
O=C(N/N=C/c1ccccn1)C12CC3CC(CC(C3)C1)C2 0.297%
COc1cc(C)cc(CN2CCC(Cc3ccccc3)CC2)c1O 2.68%
Cc1ccc(/C=C2/SC(=S)N(CCC(=O)NCCCN3CCOCC3)C2=O)cc1 -20.1%
CC(=O)Nc1ccc(S(=O)(=O)NC2Cc3ccccc3C2)cc1 4.61%
CC(=O)Nc1ccc(NC(=O)C(C)n2c3ccccc3c3nc(=O)cc(C)n32)cc1 (centres undefined) 11.5%
CCCCCn1c(=O)c(C(=O)OCC)c(Cl)c2ccccc21 6.88%
CC(C)c1ccc(Cc2nnc(NCCCO)[nH]c2=O)cc1 -0.574%
CCCOc1ccc(C(=O)CCC(=O)OC(C)C(=O)Nc2ccc(NC(C)=O)cc2)cc1 (centres undefined) -26%
CCN(CC)CCn1c2ccc(Cl)cc2c2nc(C)sc21 6.02%
Cc1cc(C)nc(SCC(=O)N(C)C)n1 2.39%
CCN(C(=O)COC(=O)Cc1c(F)cccc1Cl)c1c(N)n(Cc2ccccc2)c(=O)[nH]c1=O -2.14%
Cc1oc2c(C)c3oc(=O)c(CC(=O)N[C@@H](CC(C)C)C(=O)N[C@@H](Cc4ccccc4)C(=O)O)c(C)c3cc2c1C 9.54%
COc1ccc(C(CCNCc2ccccc2F)c2ccc(F)cc2)cc1 (centres undefined) -10.4%
CCOc1ccc(C(=O)CCC(=O)Nc2ccncc2)cc1 8.37%
CN(C)CCNC(=O)Nc1cccc(Cl)c1Cl 5.71%
COc1cc2ccccc2cc1C(=O)N(CCN(C)C)c1nc2c(F)cccc2s1 2.41%
Cc1ccc(S(=O)(=O)N2CCN(C(=O)c3cc(S(=O)(=O)N4CCOCC4)ccc3F)CC2)cc1 3.63%
Cc1ccc(C(=O)/C=C/c2c(C)nn(-c3ccccc3)c2Cl)cc1 -34.6%
COC(=O)Cn1nc(-c2ccccc2)c2cc(Cl)ccc21 -4.99%
COc1ccccc1NC(=O)CCC(=O)N1CC(C)Oc2ccc(C)cc21 (centres undefined) -0.622%
Cc1ccccc1-c1n[nH]c(=S)n1/N=C/c1ccc(-c2ccccc2Br)o1 10.7%
CC(=O)c1nc2ccccc2n1Cc1ccccc1 3.29%
COc1ccc(C2NCCCC2c2ccccc2)cc1 (centres undefined) 14.7%
C[C@H](CO)N1C[C@H](C)[C@H](CN(C)CC2CC2)Oc2ccc(NC(=O)CCN3CCOCC3)cc2C1=O -4.39%
O=[N+]([O-])c1ccccc1/C=C/CN1CCCC(CO)C1 (centres undefined) 3.33%
CC(C)[C@@H](NC(=O)OC(C)(C)C)C(=O)NCC1CCC(C(=O)N[C@@H](Cc2ccccc2)C(=O)O)CC1 (some centres undefined) -3.13%
O=C(Nc1ccc(-c2csc(Nc3cccc(C(F)(F)F)c3)n2)cc1)c1cccc(C(F)(F)F)c1 -14.9%
c1ccc(-c2ccc(OCCN3CCOCC3)cc2)cc1 -61.1%
Cn1c(=O)c2c(nc(SCCNS(=O)(=O)c3ccccc3)n2C)n(C)c1=O -8.94%
O=S(=O)(NCCNS(=O)(=O)c1ccccc1)c1ccccc1 11.2%
Cc1cc(C(=O)CCl)c(C)n1CC1COc2ccccc2O1 (centres undefined) 51.2%
CCOc1ccc(C(=O)NC(=S)Nc2ccc(N3CCOCC3)c(Cl)c2)cc1[N+](=O)[O-] 6.29%
CCOC(=O)c1ccc(NC(=O)c2c(N)n(C)c(=O)[nH]c2=O)cc1 -48.3%
CC1CCN(Cc2nc3c(c(=O)n(C)c(=O)n3C)n2CCc2ccccc2)CC1 -2.78%
O=[N+]([O-])c1cccc(C=NN=Cc2ccccc2O)c1 -42.5%
COc1ccc2[nH]c3c(c2c1)CCN1C(=O)C(CC(=O)NCCCN(C)C)C[C@H](C(=O)N2CCOCC2)[C@@]31CCC1CCCC1 (some centres undefined) -12.1%
Cc1cc(NC(=O)CN2CCCC(C)C2)n(-c2nc3ccccc3s2)n1 (centres undefined) 1.1%
CC(=NCc1ccco1)c1c(C(F)(F)F)[nH]n(-c2nc3ccccc3s2)c1=O -61.7%
